# In PubChem BioAssay (NCI):
# Compounds without any hit were thinned out: in the full panel of roughly 83,000, 20% have a hit.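 How to read the values: 0–100, growth inhibition (40 = 60% inhibited); 0, no net growth; -100 to 0, cell death (-40 = 40% of starting cells died; -100 = all dead).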 Unmarked numbers belong to inactive results. Active and inactive are the calls of the source. The calls were made as follows: active = growth percent below 10; inactive = the rest.
# Tested on: HCT-116 colon
# Assay: NCI-60 one-dose screen, 48 h (100 = growth as untreated, 0 = no growth, -100 = all killed)
# Conditions: 10 µM unless noted
row,Structure (SMILES),growth
1,COC(=O)c1cc2oc(/C=N\NC(=O)c3cc4oc(C)c(C)c4[nH]3)cc2[nH]1,101%
2,COc1cccc(-c2nc(-c3ccc(N)cc3)co2)c1,91.5%
3,CC(=O)c1nn(-c2ccccc2)c(=Nc2ccccc2)cc1C,98.2%
4,COc1cc(/C=C2\CN(S(=O)(=O)c3ccc(C)cc3)C/C(=C\c3cc(CN4CCOCC4)c(O)c(OC)c3)C2=O)cc(CN2CCOCC2)c1O,-83.3% (active)
5,CCOc1cc(/C=C/C(=O)C(C(=O)/C=C/c2ccc(OC(=O)CNc3nnc(C)s3)c(OCC)c2)C(=O)CNc2nnc(C)s2)ccc1OC(=O)CNc1nnc(C)s1,-77.7% (active)
6,O=C(N/N=C/c1cccc([N+](=O)[O-])c1)c1ccc(Br)o1,100%
7,O=C(CN1CCN(c2ccc(Cl)cc2)CC1)N1CCN(c2nnc(-c3ccccc3)c(-c3ccccc3)n2)CC1,16.7%
8,O=C1CNc2cc(Cl)ccc2N1,104%
9,Cc1cnc2nc(-c3ccc(N(C)C)cc3)cn2c1,97.2%
10,CCCCNCCCN(CCCC)CCCNCCCC,90.9%
11,C/C(=C\CCc1ccoc1)CC/C=C(\C)CCCC1COC(=O)C1 (stereo not drawn),98.2%
12,O=C(c1ccccc1)c1ccc(Oc2ccc([N+](=O)[O-])cc2[N+](=O)[O-])cc1,-12.8% (active)
13,OCCN1CCN(CCCN2c3ccccc3Sc3ccc(C(F)(F)F)cc32)CC1,2.28% (active)
14,COP(=O)(OC)C(c1ccc(O)cc1)(c1ccc(O)cc1)c1ccc(O)cc1,82.7%
15,CC(=O)N1N=C(c2ccc(Nc3nc(NCCO)nc(NCCO)n3)cc2)CC1c1ccc(Cl)cc1 (stereo not drawn),83.4%
16,[N-]=[N+]=NCc1cccc(/C(O)=C/C(=O)C(=O)O)c1,91.3%
17,O=C(COc1cccc(/C=C2\Cc3ccccc3C2=O)c1)c1ccc(Cl)cc1,100%
18,O=[N+]([O-])c1ccc(N=Nc2c(Cl)cc(O)cc2Cl)cc1,-57.2% (active)
19,O=c1c2ccccc2c2nccn2c2cc(Cl)ccc12,76.4%
20,CCN(CC)CCCCCCCNc1c2ccc(Cl)cc2nc2ccc(OC)cc12,-49.6% (active)

row,Structure (SMILES),growth
1,COc1cccc(C2=NN(C(C)=O)C(c3cc(OC)c(OC)c(OC)c3)C2)c1 (stereo not drawn),26.9%
2,O=C(c1ccccc1)C(CN1CCCCC1)c1ccccc1 (stereo not drawn),-100% (active)
3,Nc1ccn(C2O[C@H](CO)[C@@H](O)[C@@H]2O)c(=O)n1 (stereo partly drawn),32.4%
4,O=C(Nc1cccc(Cl)c1)Nc1cccc(Cl)c1,42.5%
5,COc1cccc(N2CCN(c3cccc(C)n3)CC2)c1,91%
6,Cc1cn(C(C=O)OC(C=O)CO)c(=O)[nH]c1=O (stereo not drawn),103%
7,CCOC(=O)CCC(=O)O[C@H]1[C@H](O[C@@H]2[C@@H](C)[C@H](O[C@H]3C[C@@](C)(OC)[C@@H](O)[C@H](C)O3)[C@@H](C)C(=O)O[C@H](CC)[C@@](C)(O)[C@H](O)[C@@H](C)C(=O)[C@H](C)C[C@@]2(C)O)O[C@H](C)C[C@@H]1N(C)C,99.7%
8,O=C(CNc1ccc2c(c1)C(=O)c1ccccc1C2=O)Nc1ccc2c(c1)C(=O)c1ccccc1C2=O,-90.2% (active)
9,O=c1[nH]c(N2CCC(Cc3ccccc3)CC2)nc2sc3c(c12)CCCC3,104%
10,Cn1cc(NC(=O)Nc2cc(C(=O)O)n(C)c2)cc1C(=O)O,102%
11,O=C(CN1CCN(c2ccc(Cl)cc2)CC1)N1CCN(c2nnc(-c3ccc(Cl)cc3)c(-c3ccc(Cl)cc3)n2)CC1,47.2%
12,O=C(Nc1ccc(Cl)cc1)Nc1ccccc1CNc1nc(Nc2ccc(OCCN3CCCC3)cc2)ncc1Cl,-28.7% (active)
13,CCCCCCCCCCOC(C)=O,112%
14,CCN(CC)CCNCC(=O)Oc1ccc(/C=C/C(=O)CC(=O)/C=C/c2ccc(OC(=O)CNCCN(CC)CC)c(OC)c2)cc1OC,-9.15% (active)
15,CC(=O)N1N=C(c2ccc(C(F)(F)F)cc2)CC1c1ccc2c(c1)OCO2 (stereo not drawn),45.5%
16,O=C1CSC(c2ccccc2O)N1c1nnc(Cn2ccnc2)o1 (stereo not drawn),50.8%
17,O=C(/C=C/c1cccc(Nc2ccnc3cc(Cl)ccc23)c1)c1ccc(Cl)cc1,14.2%
18,CC(NNC(=S)N1CCCCCC1)c1ccc2ccccc2n1 (stereo not drawn),26.5%
19,O=C(Nc1nc(-c2ccc(Cl)cc2)cs1)c1cc(-c2ccc(Br)cc2)nc2ccc(Cl)cc12,5.84% (active)

# Tested on: HCC-2998 colon
# Assay: as above
# Conditions: 10 µM unless noted
row,Structure (SMILES),growth
1,COC(=O)c1cc2oc(/C=N\NC(=O)c3cc4oc(C)c(C)c4[nH]3)cc2[nH]1,101%
2,COc1cccc(-c2nc(-c3ccc(N)cc3)co2)c1,122%
3,CC(=O)c1nn(-c2ccccc2)c(=Nc2ccccc2)cc1C,100%
4,COc1cc(/C=C2\CN(S(=O)(=O)c3ccc(C)cc3)C/C(=C\c3cc(CN4CCOCC4)c(O)c(OC)c3)C2=O)cc(CN2CCOCC2)c1O,-89.3% (active)
5,CCOc1cc(/C=C/C(=O)C(C(=O)/C=C/c2ccc(OC(=O)CNc3nnc(C)s3)c(OCC)c2)C(=O)CNc2nnc(C)s2)ccc1OC(=O)CNc1nnc(C)s1,-64.8% (active)
6,O=C(N/N=C/c1cccc([N+](=O)[O-])c1)c1ccc(Br)o1,87.2%
7,O=C(CN1CCN(c2ccc(Cl)cc2)CC1)N1CCN(c2nnc(-c3ccccc3)c(-c3ccccc3)n2)CC1,56.9%
8,O=C1CNc2cc(Cl)ccc2N1,104%
9,Cc1cnc2nc(-c3ccc(N(C)C)cc3)cn2c1,111%
10,CCCCNCCCN(CCCC)CCCNCCCC,103%
11,C/C(=C\CCc1ccoc1)CC/C=C(\C)CCCC1COC(=O)C1 (stereo not drawn),107%
12,O=C(c1ccccc1)c1ccc(Oc2ccc([N+](=O)[O-])cc2[N+](=O)[O-])cc1,97.8%
13,OCCN1CCN(CCCN2c3ccccc3Sc3ccc(C(F)(F)F)cc32)CC1,-83.2% (active)
14,COP(=O)(OC)C(c1ccc(O)cc1)(c1ccc(O)cc1)c1ccc(O)cc1,127%
15,CC(=O)N1N=C(c2ccc(Nc3nc(NCCO)nc(NCCO)n3)cc2)CC1c1ccc(Cl)cc1 (stereo not drawn),102%
16,[N-]=[N+]=NCc1cccc(/C(O)=C/C(=O)C(=O)O)c1,88.5%
17,O=C(COc1cccc(/C=C2\Cc3ccccc3C2=O)c1)c1ccc(Cl)cc1,102%
18,O=[N+]([O-])c1ccc(N=Nc2c(Cl)cc(O)cc2Cl)cc1,5.82% (active)
19,O=c1c2ccccc2c2nccn2c2cc(Cl)ccc12,67.3%
20,CCN(CC)CCCCCCCNc1c2ccc(Cl)cc2nc2ccc(OC)cc12,-78.9% (active)

row,Structure (SMILES),growth
1,COc1cccc(C2=NN(C(C)=O)C(c3cc(OC)c(OC)c(OC)c3)C2)c1 (stereo not drawn),15.7%
2,O=C(c1ccccc1)C(CN1CCCCC1)c1ccccc1 (stereo not drawn),89%
3,Nc1ccn(C2O[C@H](CO)[C@@H](O)[C@@H]2O)c(=O)n1 (stereo partly drawn),53.5%
4,O=C(Nc1cccc(Cl)c1)Nc1cccc(Cl)c1,72.6%
5,COc1cccc(N2CCN(c3cccc(C)n3)CC2)c1,107%
6,Cc1cn(C(C=O)OC(C=O)CO)c(=O)[nH]c1=O (stereo not drawn),119%
7,CCOC(=O)CCC(=O)O[C@H]1[C@H](O[C@@H]2[C@@H](C)[C@H](O[C@H]3C[C@@](C)(OC)[C@@H](O)[C@H](C)O3)[C@@H](C)C(=O)O[C@H](CC)[C@@](C)(O)[C@H](O)[C@@H](C)C(=O)[C@H](C)C[C@@]2(C)O)O[C@H](C)C[C@@H]1N(C)C,105%
8,O=C(CNc1ccc2c(c1)C(=O)c1ccccc1C2=O)Nc1ccc2c(c1)C(=O)c1ccccc1C2=O,-93.3% (active)
9,O=c1[nH]c(N2CCC(Cc3ccccc3)CC2)nc2sc3c(c12)CCCC3,103%
10,Cn1cc(NC(=O)Nc2cc(C(=O)O)n(C)c2)cc1C(=O)O,107%
11,O=C(CN1CCN(c2ccc(Cl)cc2)CC1)N1CCN(c2nnc(-c3ccc(Cl)cc3)c(-c3ccc(Cl)cc3)n2)CC1,84.9%
12,O=C(Nc1ccc(Cl)cc1)Nc1ccccc1CNc1nc(Nc2ccc(OCCN3CCCC3)cc2)ncc1Cl,-21.1% (active)
13,CCCCCCCCCCOC(C)=O,109%
14,CCN(CC)CCNCC(=O)Oc1ccc(/C=C/C(=O)CC(=O)/C=C/c2ccc(OC(=O)CNCCN(CC)CC)c(OC)c2)cc1OC,-24.9% (active)
15,CC(=O)N1N=C(c2ccc(C(F)(F)F)cc2)CC1c1ccc2c(c1)OCO2 (stereo not drawn),94.3%
16,O=C1CSC(c2ccccc2O)N1c1nnc(Cn2ccnc2)o1 (stereo not drawn),67.1%
17,O=C(/C=C/c1cccc(Nc2ccnc3cc(Cl)ccc23)c1)c1ccc(Cl)cc1,71.4%
18,CC(NNC(=S)N1CCCCCC1)c1ccc2ccccc2n1 (stereo not drawn),36.6%
19,O=C(Nc1nc(-c2ccc(Cl)cc2)cs1)c1cc(-c2ccc(Br)cc2)nc2ccc(Cl)cc12,109%
